Records with an inconclusive call do not appear. A call without a number means that no potency is given here. Active and inactive are the calls of the source. Calls come from the whole dose curve; as a rule, active = well fitted curve in the direction sought with a large enough effect; inconclusive = small, poorly fitted or top-dose-only effect, or another doubt; inactive = no such curve, though single readings can be large; an effect the other way counts as inactive or inconclusive.
Assays:
[1] = 10-beta competent E. coli microbial cell viability qHTS against the NCATS CANVASS Library (AID 1347376); note: series mostly up to about 46 µM
How it was run: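 Bacterial suspension diluted to 0.2 OD was dosed with compounds, 11-point series, then held overnight at 37C. BacTiter-Glo reagent was added, and after 20 min at room temperature ATP-dependent luminescence was measured.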

[2] = DH5-alpha competent E. coli microbial cell viability qHTS against the NCATS CANVASS Library (AID 1347377); conditions: outcome: dose series up to 46.1 µM
How it was run: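 Bacteria were dispensed at 0.2 OD, then compounds were pin-transferred. Plates were incubated overnight at 37C, after which BacTiter-Glo was added and luminescence measured 20 min later.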

[3] = qHTS for H2AX Agonists against the NCATS CANVASS Library (AID 1347378); note: potency is the fitted concentration of half-maximal effect
How it was run: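 CHO-K1 cells were plated overnight at 37C, then exposed to compounds (concentration series, 0.76% DMSO final) for 3 hr at 37C. Lysates received Eu-cryptate anti-pH2AX (S139) and d2 anti-H2AX antibodies; after 24 hr at room temperature, TR-FRET 665/620 nm ratio was read.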

[4] = qHTS for Inflammasome Signaling Inhibitors: IL-1-beta AlphaLISA screen against the NCATS CANVASS Library (AID 1347379); conditions: outcome: dose series up to 57.5 µM;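 note: human THP-1 cells primed with LPS then triggered with ATP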
Text: Natural products and their derivatives continue to be wellsprings of nascent therapeutic potential. However, many laboratories have limited resources for biological evaluation, leaving their previously isolated or synthesized compounds largely or completely untested. To address this issue, the Canvass library of natural products was assembled (https://tripod.nih.gov/canvass), in collaboration with academic and industry researchers, for quantitative high-throughput screening (qHTS) across a diverse set of cell-based and biochemical assays. […] The library was formatted into 1536-well plates and evaluated in 50 qHTS (in an 11-pnt concentration series) bioassays with broad scope of disease-relevant mechanisms. The resulting data set from 50 different assays was then systematically analyzed to identify overall trends and specific natural products with interesting biological activities. […]
IL-1-beta qHTS protocol: Three microliters containing 3000 THP-1 cells were dispensed into the wells of solid, white, tissue culture treated Greiner 1,536-well plates. […] The AlphaLISA signal was read by a PerkinElmer EnVision plate reader with an ultrasensitive luminescence detector and 1536 Plate HTS AlphaScreen aperture (excitation of 680nm and emission of 615nm).

[5] = qHTS for Antimalaria activity screened against the NCATS CANVASS Library (AID 1347380); note: potency is the fitted concentration of half-maximal effect; nearly all actives have a fitted effect of over 40% in size; conditions: P. falciparum Dd2 growth, SYBR Green fluorescence, 72 h
How it was run: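 Compounds are titrated over 11 concentrations onto Dd2 parasite cultures (0.3% parasitemia, 2.5% hematocrit). Growth over 72 h at 37C in low oxygen is measured as SYBR Green DNA fluorescence after lysis.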

[6] = Inflammasome Signaling qHTS Counterscreen: IL-1-beta AlphaLISA counterscreen against the NCATS CANVASS Library (AID 1347381);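 note: cell-free check with purified IL-1β in medium and no THP-1 cells; series mostly up to about 57 µM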
How it was run: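 Purified IL-1-beta (4 pg/well) + compound, 11-pt conc. series; acceptor beads 6 ug/mL + biotin-Ab 0.6 nM final, 1 h RT; SA-donor 24 ug/ml final, 30 min dark RT; read ex 680/em 615.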

[7] = Cytotoxicity qHTS for assessment of Hepg2 cells membrane integrity screened against the NCATS CANVASS Library (AID 1347387)
How it was run: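 Cells were seeded at 2000 per well and left overnight to attach. Compounds were pin-transferred to give 0.59 nM - 46 uM in an 11-point series and incubated 5 hr at 37C. CytoTox-ONE reagent was added and, after 10 min at room temperature, fluorescence (ex 560, em 590 nm) was read.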

[8] = qHTS for Activators of p53 Stress Response Pathway screened against the NCATS CANVASS Library (AID 1347388)
How it was run: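 p53RE-bla HCT-116 cells (4000/well) were pre-incubated for 5 h, then treated with compound (11 points) for 16 h at 37C. After 2 h with CCF4, the 460/530 nm ratio gave reporter activation; CellTiter-Glo measured viability.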

[9] = qHTS assay for small molecule disruptors of mitochondrial membrane potential screened against the NCATS CANVASS Library (AID 1347389); note: nearly all actives have a fitted effect of over 60% in size; note: potency is the fitted concentration of half-maximal effect
How it was run: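 Mitochondrial depolarization in HepG2 cells is scored as a falling aggregate-to-monomer fluorescence ratio after 1 hr compound exposure and 30 min staining with Mito-MPS dye at 37C, each compound tested as an 11-point titration.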

[10] = qHTS for activators of dead-cell proteases activity screened against the NCATS CANVASS Library (AID 1347392);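 note: luminescence from protease leaking out of membrane-damaged cells cleaving impermeant substrate; rising signal means more cytotoxicity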
How it was run: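 HepG2, 2000 cells/well, 18 h attach; cpd 11-pt, 5 h 37C 5% CO2; CytoTox-Glo (AAF-aminoluciferin) 15 min RT; luminescence read.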

| SMILES | outcome [1] | outcome [2] | Potency [3] | outcome [4] | Potency [5] | outcome [6] | outcome [7] | outcome [8] | Potency [9] | outcome [10] |
| --- | --- | --- | --- | --- | --- | --- | --- | --- | --- | --- |
| O=c1cc(-c2ccccc2)oc2c(O)c(O)ccc12 | inactive | inactive | 34.4 µM (active) | inactive | 0.0067 µM (active) | inactive | inactive | inactive | 18.6 µM (active) | inactive |
| O=C(O)c1cc(O)c(O)c(O)c1 | inactive | inactive | inactive | inactive | 0.0053 µM (active) | inactive | inactive | inactive | inactive | inactive |
